# Bioassay records deposited in PubChem by National Center for Advancing Translational Sciences (NCATS).
# SW480 rerep – A quantitative high throughput screen for small molecules that induce DNA re-replication in SW480 colon adenocarcinoma cells. SW480 DNA re-replication, Hoechst DNA content imaging, 48 h. Potency, µM (top dose mostly 46.1 µM), without a hit: top-dose re-replication activation, actives largely listed as activators. 340,000 compounds, 1.8% hits; further: potency means the concentration at half of the fitted maximal effect; % of control where 0% means no effect; nearly all actives have a fitted effect of over 55% in size
#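 250 cells/well; 23 nL cpd via pin tool; 48 hr, 37 C, 5% CO2; Hoechst 40 min; imager read of total nuclear intensity, ex 405/em 500-530 nm.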
# MCF10A rereplic – A quantitative high throughput screen for small molecules that induce DNA re-replication in MCF 10a normal breast cells; Potency, µM (highest dose often 46.1 µM), without a hit: at the top dose activity, positive = re-replication, usual class: activators; 350,000 compounds, 2.9% hits; MCF 10A DNA re-replication, Hoechst nuclear intensity, 48 h; further: potency means the concentration at half of the fitted maximal effect; % of control where 0% means no effect; nearly all actives have a fitted effect of over 50% in size
# IL-1B inflam inh – qHTS for Inhibitors of Inflammasome Signaling: IL-1-beta AlphaLISA Primary Screen | THP-1 LPS/ATP IL-1B secretion, AlphaLISA, 16 h; stronger effect = lower value | 360,000 compounds, 4.7% hits | AID 743279, 2014 | activity change, % at 57.5 µM; in the data active means activity change below about -50%; inconclusive means mostly about -30% to -49%; further: on the % scale 0 is the no-effect control and ±100 the full control effect
#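 Secreted IL-1B measured by AlphaLISA bead assay after 16 h compound exposure of THP-1 cells; compounds (final up to 57.5 uM) added 1 h before LPS (250 ng/mL) and ATP (1.25 mM) stimulation; lower signal means less secretion.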
# RORg inh – qHTS for inhibitors of ROR gamma transcriptional activity. Potency, µM (series often up to 53.6 µM), without a hit: at the top dose activity change, negative = inhibition, actives largely listed as inhibitors. Drosophila S2 Gal4-RORgamma UAS-luciferase reporter, 20 h. AID 2551, 2010. 310,000 compounds, 5.4% hits. Nuclear receptor ROR-gamma (Mus musculus), P51450; further: potency means the concentration at half of the fitted maximal effect; on the % scale 0 is the no-effect control and ±100 the full control effect; nearly all actives have a fitted effect of over 60% in size
# Target sequence (P51450 whole entry, looked up, the tested form may be a part): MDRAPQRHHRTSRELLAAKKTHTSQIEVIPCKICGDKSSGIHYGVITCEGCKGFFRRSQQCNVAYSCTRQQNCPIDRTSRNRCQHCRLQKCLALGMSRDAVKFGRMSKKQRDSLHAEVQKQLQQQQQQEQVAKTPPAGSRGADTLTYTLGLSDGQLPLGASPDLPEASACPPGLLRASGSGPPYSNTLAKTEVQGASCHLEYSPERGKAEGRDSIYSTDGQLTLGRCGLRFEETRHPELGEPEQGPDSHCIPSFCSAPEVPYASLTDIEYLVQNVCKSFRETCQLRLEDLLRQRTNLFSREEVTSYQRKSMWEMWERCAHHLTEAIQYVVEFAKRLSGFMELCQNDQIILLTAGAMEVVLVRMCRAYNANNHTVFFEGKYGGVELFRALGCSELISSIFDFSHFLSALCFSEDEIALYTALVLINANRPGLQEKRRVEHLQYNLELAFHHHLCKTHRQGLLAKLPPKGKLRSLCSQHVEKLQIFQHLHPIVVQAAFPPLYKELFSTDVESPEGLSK
#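 Luminescence from a UAS-regulated Photinus luciferase reporter in stably transfected Drosophila Schneider cells is measured; decreased signal marks ROR gamma inhibition. Fusion expression is induced by 700 uM copper sulfate for 20 hr.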
# VP16 counter – VP16 counterscreen qHTS for inhibitors of ROR gamma transcriptional activity; AID 2546, 2010; Drosophila S2 Gal4-VP16 UAS-luciferase, luminescence, 20 h; Potency, µM (doses to about 53.6 µM), for the others: at the highest dose activity, negative = inhibition, actives largely listed as inhibitors; 310,000 compounds, 3.5% hits;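 further: Gal4-VP16 expression switched on by copper sulfate through the metallothionein promoter; potency means the concentration at half of the fitted maximal effect; on the % scale 0 is the no-effect control and ±100 the full control effect; nearly all actives have a fitted effect of over 50% in size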
# * = called active by the depositor; ? = inconclusive; nt = not tested or not shown; ! = not active in a repeat; [ ] = remark or other dose. Most compounds without a hit are left out; they make up all but 11% or so of the library. Unless noted, the call rests on the fitted dose curve; in most records, active means well fitted curve in the direction sought with a large enough effect; inconclusive means small, poorly fitted or top-dose-only effect, or another doubt; inactive means no such curve, though single readings can be large; an effect the other way counts as inactive or inconclusive.
SMILES,SW480 rerep,MCF10A rereplic,IL-1B inflam inh,RORg inh,VP16 counter
CC(C)C(C)NC(=O)COc1ccc(S(=O)(=O)N2CCOCC2)cc1Cl (centres undefined),?,0.58µM*,47,-8%,2%
COc1ccc(Br)cc1/C=C/c1ccc2cccc(O)c2n1,?,10%,60,4.5µM*,?
Cc1cc(C)c2c(N)c3ccccc3nc2n1,?,?,-89*,-20%,-21%
O=C1c2cccc3c([N+](=O)[O-])ccc(c23)C(=O)N1Cc1cccnc1,?,18µM*,-101*,4.5µM*,?
Cc1nnc(SCC(=O)NC2CCCC2)n1C(C)C,-3%,11%,-8,-8%,3%
O=c1c2ccccc2[nH]c(=S)n1Cc1ccccc1,-6%,-9%,15,4µM*,5µM*
CCOC(=O)CNC(=O)N1C[C@H]2CON(C)[C@H]2C[C@H]1c1ccccc1Br,nt,nt,20,nt,nt
COc1ccc(/C=N/NC(=O)c2ccc(F)cc2)cc1CN1CCc2cc(OC)c(OC)cc2C1C (centres undefined),?,?,-59*,5%,-14%
COc1ccccc1/C=C1\SC(=O)N(CCC(=O)NCCCn2ccnc2)C1=O,-6%,0%,-9,-42%,0%
COc1cc(/C=C/C(=O)CC(=O)/C=C/c2ccc(O)c(OC)c2)ccc1O,12µM*!,26µM*!,-69*,11µM*,16µM*
O=c1c2ccccc2[nH]c(=S)n1CCN1CCc2ccccc2C1,-2%,?,9,11µM*,?
CCCNC(=S)N1CCN(c2nc(-c3cccc(OC)c3)cs2)CC1,-2%,18%,-59*,-9%,-22%
COc1ccc(S(=O)(=O)N2CCCCCC2)cc1NC(=O)Cc1cc(OC)c(OC)c(OC)c1,-57%,8%,0,?,5%
COC(=O)[C@]12CCCCC=C1N(Cc1cccc3ccccc13)C(=O)[C@H](CC(=O)N1CCN(C(=O)c3ccco3)CC1)C2,nt,nt,-19,nt,nt
C=CCCN(C(C)C(=O)OC)S(=O)(=O)c1ccccc1Br (centres undefined),nt,nt,nt,-23%,-4%
CCc1nnc(NC(=O)CS(=O)(=O)Cc2ccccc2)s1,-45%,-34%,16,12%,-8%
CC1=NN(C(N)=S)C(=O)C1N=Nc1ccc(C)cc1C (centres undefined),nt,nt,nt,0.5µM*,1.1µM*
OCC1OC(n2cnc3c(/C=C(\O)c4ccccc4)ncnc32)C(O)C1O (centres undefined),?,5.8µM*,-7,nt,nt
O=C(N/N=C/c1ccc(OC(=O)c2ccccc2)c([N+](=O)[O-])c1)c1ccc(O)cc1,-6%,8%,48,8.9µM*,?
C=CCn1c(NCc2ccccc2O)nc2ccccc21,0%,17%,-13,3%[1.91 µM],3%
C=CC(C)(C)c1[nH]c2ccccc2c1C1=C(O)C(=O)C(c2c[nH]c3c(CC=C(C)C)cccc23)=C(O)C1=O,nt,nt,nt,3%,?
O=C(COc1ccc2cc(Br)ccc2c1Br)N1CCOCC1,?,3%,-77*,33%,11%
CCC(C)(Oc1ccc(C2(c3ccc(OC(C)(CC)C(=O)O)cc3)CCCCC2)cc1)C(=O)O (centres undefined),-7%,0%,nt,-24%,-2%
Cc1ccc(-n2c(N)c(-c3nc4ccccc4n3C)sc2=S)cc1,-2%,16%,21,5µM*,?
CC1CCN(c2nc(Cl)nc(Nc3ccc([N+](=O)[O-])cc3)n2)CC1,-3%,5.2µM*,-99*,?,2%
SMILES,SW480 rerep,MCF10A rereplic,IL-1B inflam inh,RORg inh,VP16 counter
CCOc1ccc(S(=O)(=O)N=C(c2ccccc2)N2CCOCC2)cc1,3%,-2%,13,nt,nt
O=c1cc(-c2ccncc2)oc2ccccc12,-5%,18%,-77*,-16%,-3%
O=C(CSC1=NCCS1)NCc1ccco1,?,23µM*,27,23%,0%
CCOC(=O)C1=NN(C(=O)Cc2ccccc2)C(O)(C(C)(C)C)C1 (centres undefined),23%,-5%,41,5%,-1%
O=C(Nc1nccs1)C1CCN(S(=O)(=O)c2c(Cl)cccc2Cl)CC1,0%,?,-10,8.9µM*,9%
CC(Oc1ccc(Cl)cc1Cl)C(=O)NCCCn1ccnc1 (centres undefined),-6%,16µM*,-19,-3%,2%
CC(=O)N1CCC2(CC1)CCN(c1ccccc1)CC2,nt,nt,nt,1%,-9%
Cc1ccccc1SCC(=O)OCC(=O)NCc1ccccc1,-5%,-2%,4,nt,nt
Cc1ccc(S(=O)(=O)C2(C(=O)N3CCN(c4ccccc4F)CC3)CC2)cc1,3%,15%,0,-3%,8%
CCN(N=O)c1ccc(C=C2C=Cc3ccccc32)cc1,-4%,?,-66*,nt,nt
O=[N+]([O-])c1ccc(-n2nnnc2-c2ccccc2)cc1,-105%,?,12,-5%,8%
Cn1cccc1/C=C1\SC(=Nc2ccc(O)cc2)NC1=O,0.46µM*,0.58µM*,132,2%,7%
Cc1noc(/C=C/N(C)C)c1S(=O)(=O)N(C)CC(=O)N1CCc2ccccc21,-8%,?,11,4%,-11%
O=C(CCl)Nc1ccccc1C(=O)NCc1ccccc1,18%,28%,-83*,-38%,0%
Cc1cc(C)c2oc(C(=O)NC3CCS(=O)(=O)C3)cc(=O)c2c1 (centres undefined),-15%,2%,0,-16%,-3%
Cc1cccc(NC(=S)/N=C(\N)Nc2nc(C)c3ccccc3n2)c1,-8%,28%,-27,2.2µM*,5µM*
CCOC(=O)c1c(NC(=O)CCN2CCOCC2)sc(C)c1-c1ccccc1,7%,?,-78*,27%,-8%
Nc1nonc1-n1nnc(C(=O)N/N=C/c2ccc(Cl)cc2Cl)c1CN1CCCC1,3.7µM*,-3%,-2,-3%,-7%
CCN(CC(=O)Nc1ccccc1C(F)(F)F)C(=O)c1ccc(N2C(=O)CCC2=O)cc1,1%,-1%,0,-1%,-3%
c1ccc(Nc2ncnc3sccc23)cc1,-25%,?,6,-28%,-11%
O=C(Nc1cccc(Cl)c1)Nc1cccc(C(=O)O)c1,0%,-1%,63,-37%,-28%
Cc1ccc(/C=N/N=C/c2ccc(C)s2)s1,-2%,-3%,-24,7.9µM*,-24%
OC(CNCc1cccc(Cl)c1)c1ccccc1 (centres undefined),?,18%,0,3%,6%
CCCNC(=S)Nc1cccc(C(F)(F)F)c1,-2%,2%,4,10µM*,?
O=C(c1ccc(Cl)c(S(=O)(=O)N2CCc3ccccc32)c1)N1CCN(c2ccccc2O)CC1,15%,?,-73*,nt,nt
Cc1cccc(C(=O)N2CCC(C)(C(=O)NS(=O)(=O)C3CC3)C2)c1C (centres undefined),nt,nt,23,nt,nt
